# PubChem BioAssay (NCATS)
# Values joined by “and” are separate entries in the source; they are usually repeats but may differ in a detail not shown here. Equal values may be shown once. Inconclusive results are not listed. Where a call stands in place of a potency, no number is given. Unmarked numbers belong to inactive results. Active and inactive are the calls of the source. The call rests on the fitted dose curve; in most records, active means well fitted curve in the direction sought with a large enough effect; inconclusive means small, poorly fitted or top-dose-only effect, or another doubt; inactive means no such curve, though single readings can be large; an effect the other way counts as inactive or inconclusive.
# Columns and labels:
# [1] = target: Cellular tumor antigen p53 (Homo sapiens) (UniProt P04637); assay: Primary qHTS for small molecule compounds that upregulate eGFP-tagged delta133p53alpha (in N-terminal) cells. (AID 2060322); settings: NCI-H358 eGFP-delta133p53alpha fluorescence, 24 h; activation: stronger effect = higher value; further: nearly all actives have a fitted effect of over 75% in size; further: potency means the concentration at half of the fitted maximal effect; on activation: series mostly up to about 56 µM
# Cellular tumor antigen p53 (Homo sapiens), sequence (P04637 whole entry, looked up): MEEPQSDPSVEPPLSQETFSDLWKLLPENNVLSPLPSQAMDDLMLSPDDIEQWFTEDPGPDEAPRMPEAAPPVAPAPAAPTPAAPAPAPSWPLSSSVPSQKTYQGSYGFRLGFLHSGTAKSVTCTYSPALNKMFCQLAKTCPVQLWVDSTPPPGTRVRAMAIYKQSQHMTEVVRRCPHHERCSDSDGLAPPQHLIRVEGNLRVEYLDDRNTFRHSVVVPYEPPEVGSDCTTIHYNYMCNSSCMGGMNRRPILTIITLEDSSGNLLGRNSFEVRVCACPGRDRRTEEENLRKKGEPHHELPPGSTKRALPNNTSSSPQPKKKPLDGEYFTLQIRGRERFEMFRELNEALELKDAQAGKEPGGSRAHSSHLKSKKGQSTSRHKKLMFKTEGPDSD
# Method in brief: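 NCI-H358 cells pre-induced 24 h with 10 ng/ml doxycycline to express N-terminal eGFP-delta133p53alpha, then dosed 24 h at 37C without doxycycline; fixed, Hoechst-stained, GFP intensity by laser scanning cytometry, normalized to DMSO (0%) and 57.5 uM 5-azacytidine (100%).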
# [2] = target: Aldehyde dehydrogenase, mitochondrial (Homo sapiens) (UniProt P05091); assay: qHTS for Inhibitors of the Aldehyde Dehydrogenase Family (ALDH2) Primary screen (AID 2061308); further: nearly all actives have a fitted effect of over 55% in size
# [3] = target: Retinaldehyde dehydrogenase 3 (Homo sapiens) (UniProt P47895); assay: qHTS for Inhibitors of the Aldehyde Dehydrogenase Family (ALDH1A3) Primary screen (AID 2061315)
# [4] = BET inhibitor-based combinations targeting novel dependencies in MECOM-rearranged (r) AML: SET-2 cell line (AID 2202231); settings: SET-2 AML cells viability, CellTiter-Glo luminescence, 48 h; viability: stronger effect = lower value, concentration not given here; further: nearly all actives have a fitted effect of over 35% in size; further: potency means the concentration at half of the fitted maximal effect
# Method in brief: (§1)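 A 48 hr incubation preceded viability reading by CellTiter-Glo, with 15 min room-temperature development. Dose series had 11 points; normalization used DMSO and empty wells; AUC was computed and mean-centered per line as Z-AUC.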
# [5] = BET inhibitor-based combinations targeting novel dependencies in MECOM-rearranged (r) AML: OCI-AML3 cell line (AID 2202232); settings: Potency: OCI-AML3 viability; further: nearly all actives have a fitted effect of over 35% in size; further: potency means the concentration at half of the fitted maximal effect
# Method in brief: as §1
# [6] = BET inhibitor-based combinations targeting novel dependencies in MECOM-rearranged (r) AML: MV-4-11 cell line (AID 2202233); further: nearly all actives have a fitted effect of over 45% in size; further: potency means the concentration at half of the fitted maximal effect
# Method in brief: (§2)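 Each compound is tested in an 11-point concentration series against 500 seeded cells/well for 48 hr. The luminescent viability signal is normalized to DMSO and blank wells, then reduced to AUC and a cell-line-centred Z-AUC.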
# [7] = BET inhibitor-based combinations targeting novel dependencies in MECOM-rearranged (r) AML: AML-194 cell line (AID 2202237; further: nearly all actives have a fitted effect of over 40% in size; further: potency means the concentration at half of the fitted maximal effect)
# Method in brief: as §1
# [8] = BET inhibitor-based combinations targeting novel dependencies in MECOM-rearranged (r) AML: UCSD-AML1 cell line (AID 2202235); further: nearly all actives have a fitted effect of over 40% in size; further: potency means the concentration at half of the fitted maximal effect
# Method in brief: as §2
# [9] = BET inhibitor-based combinations targeting novel dependencies in MECOM-rearranged (r) AML: AML-191 cell line (AID 2202236; further: nearly all actives have a fitted effect of over 35% in size; further: potency means the concentration at half of the fitted maximal effect)
# Method in brief: as §1
# [10] = BET inhibitor-based combinations targeting novel dependencies in MECOM-rearranged (r) AML: HNT-34 cell line (AID 2202234); further: nearly all actives have a fitted effect of over 35% in size; further: potency means the concentration at half of the fitted maximal effect
# Method in brief: as §2
smiles,measurement,setting,value
O=C(O)CNC(=O)c1c(O)c2ccccc2n(Cc2ccccc2)c1=O,activation,[1],-9.57% and 9.82%
same,Potency,[2],inactive
same,Potency,[3],inactive
same,viability,[4],107%
same,Potency,[5],inactive
same,Potency,[6],inactive
same,Potency,[7],inactive
Cc1cc(SCc2sc(-c3ccc(C(F)(F)F)c(F)c3)nc2C)ccc1OCC(=O)O,activation,[1],-16% and 31%
same,Potency,[2],inactive
same,Potency,[3],inactive
same,viability,[4],99.6%
same,Potency,[8],inactive
same,Potency,[9],inactive
C=C1[C@@]23C(=O)O[C@H](C)[C@]24O[C@@]2(C(=C)[C@]5(C=CC(=O)OC5(C)C)CC[C@]32C)[C@H](O)[C@@]1(C)OC4=O,activation,[1],13%
same,Potency,[3],inactive
O=C(NCC1CCOCC1)c1cnc(Nc2ccc(Cl)cc2Cl)nc1C(F)(F)F,activation,[1],-5.35% and 9.55%
same,Potency,[2],inactive
same,Potency,[3],inactive
same,viability,[4],97.9%
same,Potency,[5],inactive
same,Potency,[6],14800 nM (active)
same,Potency,[7],inactive
Clc1ccc(N2C[C@H]3CC[C@@H](C2)N3)nn1,activation,[1],-0.333%
same,Potency,[3],inactive
CCNC(=O)C[C@@H]1N=C(c2ccc(Cl)cc2)c2cc(OC)ccc2-n2c(C)nnc21,activation,[1],-15.8% and 11.6%
same,Potency,[2],inactive
same,Potency,[3],inactive
same,Potency,[4],2.63 µM (active)
same,Potency,[6],468 nM (active)
C/C=C(/C)C(=O)O[C@H]1C(C)=C2[C@H]([C@@H]1OC(=O)CCCCCCC)[C@@](C)(OC(C)=O)C[C@H](OC(=O)CCC)[C@@]1(O)[C@H]2OC(=O)[C@@]1(C)O,Potency,[1],33.8 µM (active)
same,Potency,[2],inactive
same,Potency,[3],inactive
same,Potency,[4],0.263 µM (active)
same,Potency,[5],662 nM (active)
same,Potency,[6],166 nM (active)
same,Potency,[10],52.5 nM (active)
same,Potency,[9],417 nM (active)
same,Potency,[7],2.09 µM (active)
CCCOC(=O)Cc1ccc(OCC(=O)N(CC)CC)c(OC)c1,activation,[1],4.33%
same,Potency,[2],inactive
same,Potency,[3],inactive
C[N@@+]1(CC2CC2)CC[C@]23c4c5ccc(O)c4O[C@H]2C(=O)CC[C@@]3(O)[C@H]1C5,activation,[1],-5.67%
same,Potency,[2],inactive
same,Potency,[3],inactive
N#CC(OC1OC(COC2OC(CO)C(O)C(O)C2O)C(O)C(O)C1O)c1ccccc1 (stereo not drawn),activation,[1],8.4%
same,Potency,[2],inactive
same,Potency,[3],inactive
CCN1C[C@]2(COC)CC[C@H](O)[C@@]34C5C[C@@H]6[C@@H](OC)C[C@@](OC(C)=O)(C5[C@@H]6OC(C)=O)[C@H]([C@H](OC)C23)[C@@H]14 (stereo partly drawn),activation,[1],8.04%
same,Potency,[2],inactive
same,Potency,[3],inactive
O=C1Nc2ccc3ncsc3c2/C1=C/c1cnc[nH]1,Potency,[1],2.39 µM (active)
same,Potency,[2],inactive
same,Potency,[3],inactive
O=C(C[C@@H]1NCCC[C@H]1O)Cn1cnc2ccccc2c1=O,Potency,[1],0.239 µM (active)
same,Potency,[3],inactive
CC(C)(C)c1cc(C(C)(C)C)c2c(c1)C(O)(C(F)(F)F)C(=O)O2 (stereo not drawn),activation,[1],23.2%
same,Potency,[2],inactive
same,Potency,[3],inactive
NC(=O)[C@@H](CC1CC1)[C@@H](CCC(F)(F)F)C(=O)N[C@H]1N=C(c2ccccc2)c2cccc(F)c2NC1=O,activation,[1],-1.79%
same,Potency,[2],inactive
same,Potency,[3],inactive
same,viability,[4],117%
same,Potency,[5],inactive
same,Potency,[6],inactive
same,Potency,[8],inactive
same,Potency,[9],inactive
same,Potency,[7],inactive
CN1C(=O)[C@]23CC4C(C)(C)[C@@]5(C[C@@]41CN2CC[C@@]3(C)O)C(=O)Nc1c5ccc2c1OC=CC(C)(C)O2 (stereo partly drawn),activation,[1],-19.1%
same,Potency,[3],inactive
COC1C(O)C(C)OC(OC2C(CO)O[C@@H](O[C@@H]3CC4CCC5C(CC[C@]6(C)[C@@H](C7=CC(=O)OC7)CC[C@]56O)[C@@]4(C)[C@H](O)C3)C(O)C2O)C1O (stereo partly drawn),Potency,[1],5 µM (active)
same,Potency,[2],inactive
same,Potency,[3],inactive
C[C@H](Nc1ncnc2nc[nH]c12)c1nc2ccc(F)cc2c(=O)n1-c1ccccc1,activation,[1],11.6%
same,Potency,[2],inactive
same,Potency,[3],inactive
same,Potency,[9],5250 nM (active)
O=C(N[C@@H](COc1ccc2[nH]c(=O)[nH]c2c1)c1ccccc1)c1cccn(Cc2ccc(F)c(F)c2)c1=O,Potency,[1],30.6 µM (active)
same,Potency,[2],inactive
same,Potency,[3],inactive
same,viability,[4],94%
same,Potency,[5],10500 nM (active)
COC[C@]12CN(C)C3C4[C@H](OC)[C@H]1C3(C(OC)C[C@H]2O)[C@H]1C[C@@]2(O)[C@H](OC(=O)c3ccccc3)[C@@H]1[C@]4(O)[C@@H](O)[C@@H]2OC (stereo partly drawn),activation,[1],-0.333%
same,Potency,[2],inactive
same,Potency,[3],inactive
CC(C)[C@]12O[C@H]1[C@@H]1O[C@]13[C@]1(O[C@H]1C[C@H]1C4=C(CC[C@@]13C)C(=O)OC4)[C@@H]2O,Potency,[1],0.269 µM (active)
same,Potency,[2],inactive
same,Potency,[3],inactive
same,Potency,[4],0.059 µM (active)
same,Potency,[6],37.2 nM (active)
same,Potency,[10],74.2 nM (active)
same,Potency,[8],41.7 nM (active)
CCCC[N+]1(C)[C@H]2CC(OC(=O)[C@H](CO)c3ccccc3)C[C@H]1[C@H]1O[C@H]12 (stereo partly drawn),activation,[1],-13.2%
same,viability,[4],109%
same,Potency,[5],inactive
same,Potency,[6],inactive
same,Potency,[10],inactive
same,Potency,[8],inactive
same,Potency,[9],inactive
same,Potency,[7],inactive
N[C@@H](Cc1ccc(N(CCCl)CCCl)cc1)C(=O)O,activation,[1],29.4%
same,Potency,[4],4.68 µM (active)
same,Potency,[6],1480 nM (active)
same,Potency,[8],2950 nM (active)
same,Potency,[7],2.95 µM (active)
Cc1sc2c(c1C)C(c1ccc(Cl)cc1)=N[C@@H](CC(=O)OC(C)(C)C)c1nnc(C)n1-2,activation,[1],-35.4% and 15.6%
same,Potency,[5],263 nM (active)
same,Potency,[10],662 nM (active)
same,Potency,[9],662 nM (active)
